Source: the supplement of paper PMC11732987, “Enantioselective OTUD7B fragment discovery through chemoproteomics screening and high-throughput optimisation” (Communications Chemistry, 2025)

biological target: T1, YOD1 (UniProt Q5VVQ6); assay: log2 ratio of Biotin-Ahx-Ub-VS probe labelling (fragment/DMSO); higher = less target engagement (more negative = stronger competition), active = hit call of the paper (q ≤ 0.05, log2 ratio ≤ -1); settings: compound concentration: 200 uM; treatment time: 3 h
T1 sequence (whole entry): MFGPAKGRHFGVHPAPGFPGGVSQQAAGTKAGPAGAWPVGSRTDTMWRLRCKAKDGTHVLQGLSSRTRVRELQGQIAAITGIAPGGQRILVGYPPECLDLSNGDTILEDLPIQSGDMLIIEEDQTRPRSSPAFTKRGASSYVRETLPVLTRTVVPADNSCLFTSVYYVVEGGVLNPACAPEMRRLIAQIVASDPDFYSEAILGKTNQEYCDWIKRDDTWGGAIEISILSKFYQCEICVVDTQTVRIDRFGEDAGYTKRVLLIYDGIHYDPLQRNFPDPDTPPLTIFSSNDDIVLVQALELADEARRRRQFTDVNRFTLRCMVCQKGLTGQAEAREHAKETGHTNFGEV
Outline: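 Using Biotin-Ahx-Ub-VS at 0.5 µM final for 1 h, DUBs were labelled in HEK293T lysate (495 µg per sample) that had first been treated in triplicate with fragment at 200 µM or vehicle for 3 h. NeutrAvidin enrichment, LysC and trypsin digestion and diaPASEF LC-MS/MS followed. Spectronaut label-free quantities were global-median-normalised. Values are average log2 fragment/vehicle ratios by unpaired t-test, using proteins with ≥2 unique peptides.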

log2 ratio of Biotin-Ahx-Ub-VS probe labelling, inactive:
CNC(=O)C1(NC(=O)CCl)CCCCC1 -0.0513
Cl.O=C(CCl)N1CCC(n2nc3ccccc3n2)CC1 -0.0827
N#Cc1ccccc1N1CCN(C(=O)CCl)CC1 -0.448
O=C(CCl)NC(Cn1ccccc1=O)c1ccccc1 (centres undefined) 0.00589
O=C(CCl)N1CC=C(c2c[nH]c3ccccc23)CC1 -0.219
O=C(CCl)NC1CCC(C(F)(F)F)CC1 (centres undefined) -0.348
Cc1ccc2nnc(CNC(=O)CCl)n2c1 0.241
Cl.Cn1nccc1C(NC(=O)CCl)c1ccccc1 (centres undefined) 0.125
O=C(CCl)Nc1ccc(F)cc1F -0.107
Cc1n[nH]c2c1CN(C(=O)CCl)CC2 -0.674
O=C(CCl)N1CCOC2(CCC2)CC1 -0.0502
CC(NC(=O)CCl)c1cccc(Cl)c1 (centres undefined) -0.167
O=C(CCl)NCC1(c2ccccc2)CC1 0.0857
CC1(NC(=O)CCl)CCS(=O)(=O)C1 (centres undefined) -0.754
Cc1cccn2cc(CCNC(=O)CCl)nc12.Cl -0.095
CN(CCc1ncc(Br)cn1)C(=O)CCl.Cl 0.0394
O=C(CCl)N1CCCCC12CCOCC2 -0.518
Cl.O=C(CN1CCN(C(=O)CCl)CC1)Nc1ccc(F)cc1 0.204
O=C(CCl)NCCc1ccc2c(c1)OCCO2 -0.414
O=C(CCl)NC1(c2ccc3c(c2)OCCO3)CCCC1 -0.199
COCC[C@@H](NC(=O)CCl)c1ccccc1 0.231
CC(NC(=O)CCl)c1ccc2[nH]ncc2c1 (centres undefined) -0.629
Cl.Cn1ncc2c1CC(NC(=O)CCl)CC2 (centres undefined) 0.181
CCC1c2ccsc2CCN1C(=O)CCl (centres undefined) -0.026
Cc1cccnc1NC(=O)C1CCN(C(=O)CCl)CC1.Cl -0.214
O=C(CCl)N1CCCC2CCCCC21 (centres undefined) 0.0864
Cl.Cn1cnc2cc(CNC(=O)CCl)ccc21 0.0476
Cl.Cn1c(CNC(=O)CCl)nc2cccnc21 -0.334
N#Cc1ccc(Cl)cc1NC(=O)CCl 0.0565
CN(C(=O)CCl)c1nc2ccccc2s1 0.155
Cc1n[nH]c(=O)c2c(NC(=O)CCl)oc(C)c12 0.238
CC(=O)Nc1ccc(NC(=O)CCl)cc1 -0.229
O=C(CCl)N1CCOC2(CCC2)C1 0.154
Cl.O=C(CCl)N1CCc2ncncc2C1 0.055
